# IL-1B inflam inh – inflammasome signaling inhibition, IL-1 beta readout. AID 743279. activity change, % at 57.5 µM. actives 4.7% (n = 360,000). THP-1 LPS/ATP IL-1B secretion, AlphaLISA, 16 h; hits give low values; in the data active means activity change below about -50%; inconclusive means mostly about -30% to -49%; further: on the % scale 0 is the no-effect control and ±100 the full control effect
#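 THP-1 cells pretreated 1 hr with compounds (up to 57.5 uM final), then stimulated with LPS (250 ng/mL final) plus ATP (1.25 mM final); secreted IL-1B measured by AlphaLISA after 16 hr, decreased signal indicating inhibition.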
# MCF10A rerep – inducers of DNA re-replication in MCF 10A breast cells; Potency, µM (highest dose often 46.1 µM), for inactives: at the top dose activity, positive = re-replication, most hits filed as activators; actives 2.9% (n = 350,000); AID 624296; MCF 10A DNA re-replication, Hoechst nuclear intensity, 48 h; further: potency means the concentration at half of the fitted maximal effect; % of control where 0% means no effect; nearly all actives have a fitted effect of over 50% in size
# SW480 rerep – induces DNA re-replication in SW480 colon adenocarcinoma cells; SW480 DNA re-replication, Hoechst DNA content imaging, 48 h; Potency, µM (series often up to 46.1 µM), for the others: at the highest dose re-replication activation, usual class: activators; actives 1.8% (n = 340,000); AID 624297; further: potency means the concentration at half of the fitted maximal effect; % of control where 0% means no effect; nearly all actives have a fitted effect of over 55% in size
#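 Hoechst fluorescence of nuclei (405 nm excitation, 500-530 nm emission) measured by plate-scanning imager after 48 hr compound exposure at 37 C; re-replication scored as increased number of nuclei with elevated intensity.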
# KB-3-1 tox – kills parental KB-3-1 adenocarcinoma cells. KB-3-1 viability, CellTiter-Glo ATP luminescence, 72 h. actives 1.4% (n = 400,000). Potency, µM (top dose mostly 46.1 µM), usual class: cytotoxic; further: potency means the concentration at half of the fitted maximal effect; on the % scale 0 is the no-effect control and ±100 the full control effect; nearly all actives have a fitted effect of over 60% in size
#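 Cytotoxicity measured as CellTiter-Glo luminescence after 72 h at 37 C. Compound titrations were pinned onto drug-naive KB-3-1 parental adenocarcinoma cells grown in DMEM with 10% FBS, and normalized data fitted to concentration-response curves.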
# KB-V1 MDR tox – KB-V1 MDR subline cytotoxicity. Potency, µM (series often up to 46.1 µM), hits mostly cytotoxic. KB-V1 MDR cells viability, CellTiter-Glo, 72 h. AID 1347076. actives 3.4% (n = 400,000); further: potency means the concentration at half of the fitted maximal effect; on the % scale 0 is the no-effect control and ±100 the full control effect; nearly all actives have a fitted effect of over 60% in size
#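 Cytotoxicity toward P-gp-expressing KB-V1 cells was determined as loss of CellTiter-Glo luminescence after 72 h at 37 degrees C. Compounds were tested in quantitative HTS format across a concentration range, with curves fitted to normalized data.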
# * = called active by the depositor; i = inactive; ? = inconclusive; . = not tested or not shown; ! = not active in a repeat; [ ] = another dose, or the depositor's remark. An excerpt weighted towards active compounds, which were near 9.9% of everything screened. Unless noted, the call rests on the fitted dose curve; in most records, active means well fitted curve in the direction sought with a large enough effect; inconclusive means small, poorly fitted or top-dose-only effect, or another doubt; inactive means no such curve, though single readings can be large; an effect the other way counts as inactive or inconclusive.
SMILES,IL-1B inflam inh,MCF10A rerep,SW480 rerep,KB-3-1 tox,KB-V1 MDR tox
Cc1ccc(C(=O)Nc2ccc(Br)cc2)cc1S(=O)(=O)N1CCOCC1,.,.,.,10.3µM*,4.11µM*
Cc1ccc(CNC(=O)c2nn(C)c3c2CS(=O)(=O)c2ccccc2-3)cc1,-52.6*,0.2%,-6.0%,i,i
OC1CCN(c2cc(-c3ccccc3)nc3cc(-c4ccc(F)cc4)nn23)CC1,-7.6,15.6%,0.7%,i,i
O=C(CN1CCCCC1)NC(=O)NC1CCCC1,19.3,4.0%,-3.4%,i,i
Clc1ccc(COc2cccc(CNCc3ccncc3)c2)cc1,-15.2,14.7%,-4.1%,?,6.51µM*
CC(=O)c1cccc(NS(=O)(=O)c2c(C)noc2C)c1,-1.9,-1.2%,-8.6%,i,i
CC(Oc1ccc(Cl)cc1Cl)C(=O)Nc1ccncc1 (centres undefined),-16.5,?,-7.8%[9.22 µM],i,9.2µM*
CCc1c(C)nc2ncnn2c1N1CCCC(C(=O)NCCc2ccc(OC)cc2)C1 (centres undefined),-2.4,4.2%,6.0%,?,14.6µM*
CC(=O)C(C(C)=O)C(NC(=O)c1cccnc1)(C(F)(F)F)C(F)(F)F,16.6,20.6µM*,?,i,i
Cc1ccccc1NC(=S)Nc1cccc2cnccc12,27.4,0.7%,-0.5%,i,?
COC(=O)c1ccccc1NC(=O)N1CCN(C(=O)c2ccco2)CC1,-3.6,2.7%,-7.5%,?,7.31µM*
CCOc1cc(Br)ccc1S(=O)(=O)NCc1ccccc1,8.0,-1.4%,-12.8%,i,14.6µM*
CCN1CCN(C(c2ccccc2)c2c(O)cc(C)n(CCOC)c2=O)CC1 (centres undefined),.,.,.,i,i
Fc1ccc2nncc(SCc3ccccc3Cl)c2c1,-24.7,18.4µM*,18.4%,i,i
C=CCOc1ccc(CN(C)CC(O)COc2cccc3ccccc23)cc1 (centres undefined),-59.2*,14.0%,?,i,i
Cc1ccc(S(=O)(=O)N(C)CC(=O)Nc2nc3ccccc3s2)cc1,10.2,?,6.0%,i,i
COc1cc(C(=O)OCCCc2cc3ccccc3c(=O)o2)cc(OC)c1OC,0.0,-7.2%,-4.3%,i,i
Cc1ccc(-c2[nH]ncc2/C=C(\C#N)C(=O)NC2CCCCC2)cc1,-58.8*,?,-1.8%,i,i
COc1ccc(N2CCc3c(C)nc4c(OC)cc(OC)cc4c32)c(OC)c1,-58.3*,25.9µM*,?,?,?
O=[N+]([O-])c1ccc2c(c1)-c1ccccc1C2=NO,-74.7*,20.6%,-0.2%,i,?
O=C(NCc1ccncc1)[C@@H]1CCCN1C(=O)[C@@H]1CCCN1C(=O)c1cccc2ccccc12,-102.7*,.,.,i,i
CN1CCc2c1nc1ccccc1c2N (tested in a mixture with another compound),-24.2,6.3%,-4.3%,i,i
Cc1cc(=O)oc2c(C)c(OCC(=O)NC3CC(C)(C)NC(C)(C)C3)ccc12,-23.0,-8.6%,?,i,i
Cc1nn(C)c(Oc2cccc(Cl)c2)c1C(=O)Nc1ccc(F)cc1F,-6.5,-4.8%,-5.9%,i,18.4µM*
COc1ccc(N2CCN(C(=O)c3cc(=O)c4cc(C)cc(C)c4o3)CC2)cc1,-77.2*,13.1%,-4.5%,i,i
SMILES,IL-1B inflam inh,MCF10A rerep,SW480 rerep,KB-3-1 tox,KB-V1 MDR tox
CCn1c(=O)cc(SCC(=O)N2CCN(c3ccccc3F)CC2)c2ccccc21,-17.2,?,-3.0%,i,23.1µM*!
CN(C)S(=O)(=O)c1ccc(NC(=O)CCCNC(=O)c2ccc(Cl)cc2)cc1,10.8,13.3%,-40.0%,i,i
CCOC(=O)CSc1nc2sc3c(c2c(=O)n1Cc1ccccc1)CCC(C(C)(C)C)C3 (centres undefined),.,.,.,i,i
O=C(CC(O)(CC(=O)OCc1ccccc1)C(=O)OCc1ccccc1)OCc1ccccc1,-54.9*,18.4µM*,21.8%,i,i
COc1cc(C(=O)OCCc2cc3ccccc3c(=O)o2)cc(OC)c1OC,56.4,14.6µM*,8.2µM*,4.61µM*,?
CCN(CC)S(=O)(=O)c1ccc2c(c1)N(CC(=O)N1CCN(c3ccc(Cl)cc3)CC1)C(=O)CO2,.,.,.,i,i
CCCN(CCC)S(=O)(=O)c1ccc(C(=O)Nc2nc(-c3ccccc3)c(C(=O)OCC)s2)cc1,19.4,?,0.9%,i,?
Cc1ccc(-n2nnnc2CCl)cc1,-100.7*,?,?,?,?
CCOC(=O)CCc1c(C(=O)OCC)[nH]c(CC)c1C(=O)OCc1ccccc1,23.3,?,8.8%,i,?
CCOc1ccc(S(=O)(=O)N(CC)CC(=O)N2CCOCC2)cc1C,-2.4,-19.9%,-10.3%,i,i
O=C1NC[C@H](Cc2ccccc2)N(C[C@H]2CCCN2C[C@H](Cc2ccccc2)N2C[C@H](Cc3ccccc3)N(CCc3ccccc3)C(=O)C2=O)C1=O,-77.4*,?,?,?,i
CN(CCC#N)C(=O)COC(=O)c1ccccc1C(=O)c1ccc(Cl)c([N+](=O)[O-])c1,-105.6*,9.2µM*,22.6%,?,i
N=C1SCC(=O)N1c1ccc(Cl)cc1,0.0,-0.2%,?,14.6µM*,?
COc1ccccc1CNC(=O)CN1CCN(S(=O)(=O)c2cccs2)CC1,-6.2,-12.8%,-39.4%,i,i
COc1ccc(S(=O)(=O)N2Cc3ccccc3CC2C(=O)Nc2nccs2)cc1OC (centres undefined),14.8,13.1%,-0.8%,i,?
COC(=O)n1c(=O)oc2cc(S(=O)(=O)N3CCCCC3)ccc21,4.4,-6.4%,-3.6%,i,?
COC(=O)c1c(C(=O)OC)c(-c2ccc(Cl)c(Cl)c2)n2c1CCC2,-24.7,?,-4.5%,i,i
CCC(=O)Nc1cc(-c2nn(C)c(=O)c3ccccc23)ccc1OC,-0.6,3.0%,-5.2%,i,11.6µM*
O=C(CC(=O)Nc1cccc(F)c1)Nc1cccc(F)c1,7.2,-6.1%,-10.4%,i,i
CC12CC3CC(C)(C1)CC(C(=O)Nc1nncs1)(C3)C2,-15.4,0.1%,?,i,i
CSc1nc(C)c(CCO)c(=O)[nH]1,-4.9,?,18.2%,?,i
COC(=O)C1=C(Nc2ccc(C)cc2)C=C(C)C(C(=O)OC)C1c1cccc(OC)c1 (centres undefined),11.1,?,23.1µM*,?,i
O=C(c1ccco1)N1CCN(c2nc(C3CC3)nc3c2nnn3Cc2ccccc2Cl)CC1,-77.2*,9.9%,-0.3%,?,?
Cn1cc(S(=O)(=O)N2CCCCCC2)cc1C(=O)N1CCN(c2cccc(C(F)(F)F)c2)CC1,.,.,.,?,20.6µM*
Cc1c(N)cc2c(c1N)C(C)(C)CC2(C)C,50.1,-1.4%,-1.9%,i,i
CCn1c(CNC(=O)c2ccc(OC)cc2)nnc1SCC(=O)Nc1ccc(C)cc1,.,.,.,i,i

# Screens: PubChem, National Center for Advancing Translational Sciences (NCATS)
